IL-1B inflam inh = inflammasome signaling inhibition, IL-1 beta readout; THP-1 LPS/ATP IL-1B secretion, AlphaLISA, 16 h; stronger effect = lower value; activity change, % at 57.5 µM; actives 4.7% (n = 360,000); AID 743279; in the data active = activity change below about -50%; inconclusive = mostly about -30% to -49%
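Secreted IL-1B measured by AlphaLISA bead assay after 16 h compound exposure of THP-1 cells; compounds (final up to 57.5 uM) added 1 h before LPS (250 ng/mL) and ATP (1.25 mM) stimulation; lower signal means less secretion.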
TDP1 cell CPT = DT40-hTDP1 cell growth loss with CPT; Potency, µM (series often up to 46.2 µM), inactives show at the highest dose activity change, negative = growth inhibition, hits mostly inhibitors; chicken DT40 Tdp1-/-;hTDP1 cells + 20 nM CPT, ATP luminescence, 48 h; actives 12% (n = 420,000); note: potency is the fitted concentration of half-maximal effect; nearly all actives have a fitted effect of over 55% in size
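Cell growth measured by CellTiter-Glo luminescence after a minimum 48 h, 37 C compound exposure with 20 nM CPT in Tdp1-knockout DT40 cells stably expressing hTDP1, seeded 400/well; qHTS titration format.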
HT1080-NT tox = kills 2HG-producing HT-1080-NT fibrosarcoma cells; HT-1080-NT fibrosarcoma viability, CellTiter-Glo ATP luminescence, 48 h; Potency, µM (highest dose often 46.1 µM), for inactives: at the top dose activity, negative = less viability, most hits filed as cytotoxic; actives 1.6% (n = 360,000); AID 686970;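 note: NT is the 2HG producing partner of a matched IDH1 knockdown line; potency is the fitted concentration of half-maximal effect; 0% = DMSO-treated cells and -100% = media-only wells without cells; nearly all actives have a fitted effect of over 55% in size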
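Viability by CellTiter-Glo luminescence after 48 h compound exposure at 37C of HT-1080-NT cells (750/well, RPMI, 5% FBS). % activity scaled between DMSO wells and medium-only wells, then curve-fitted and categorized by curve class.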
HT1080 IDH1KD tx = toxicity to HT-1080 IDH1 knockdown cells (counter line); actives 2% (n = 360,000); AID 686971; Potency, µM (series often up to 46.1 µM), for the others: top-dose activity, negative = toxicity, actives largely listed as cytotoxic; HT-1080 IDH1 knockdown viability, ATP luminescence, 48 h;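 note: potency is the fitted concentration of half-maximal effect; 0% = DMSO wells and -100% = cell-free medium wells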
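Viability of IDH1-knockdown HT-1080 fibrosarcoma cells was assessed by CellTiter-Glo after 48 h at 37 °C with titrated compound; concentration-effect curves were classified by fit quality and response size.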
TDP1 cell noCPT = qHTS for Inhibitors of human tyrosyl-DNA phosphodiesterase 1 (TDP1): qHTS in cells in absence of CPT. DT40 Tdp1-/- hTDP1 cells, no CPT, ATP luminescence, 48 h. Potency, µM (top dose mostly 46.2 µM), without a hit: at the top dose activity change, negative = growth inhibition, usual class: inhibitors. actives 15% (n = 420,000). AID 686978, 2013; note: potency is the fitted concentration of half-maximal effect; nearly all actives have a fitted effect of over 55% in size
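Readout: luminescence from CellTiter-Glo after 30 min in the dark at RT. Cells: DT40 Tdp1-/- with stable hTDP1, 400/well. Exposure: compounds alone, ≥48 hr, 37 °C.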
* = called active by the depositor; ? = inconclusive; . = not tested or not shown; [ ] = dose if it differs, or a comment. Only some compounds are listed: those with a hit (about 19% of all), similar ones and a draw of the others. Unless noted, calls come from the whole dose curve; as a rule, active = well fitted curve in the direction sought with a large enough effect; inconclusive = small, poorly fitted or top-dose-only effect, or another doubt; inactive = no such curve, though single readings can be large; an effect the other way counts as inactive or inconclusive. Unless noted, % is set by controls: 0 for no effect and ±100 for the full control effect.

SMILES	IL-1B inflam inh	TDP1 cell CPT	HT1080-NT tox	HT1080 IDH1KD tx	TDP1 cell noCPT
CCCCNc1c(-c2cccc(-c3ccc(OC)cc3)c2)nc2cc(C)ccn12	-71.2*	16.4µM*	?	?	18.4µM*
Cc1ccc(C(=O)Nc2ccccc2[N+](=O)[O-])cc1S(=O)(=O)N1CCOCC1	-63.6*	4.2%	?	?	?
Cc1c(C(=O)N(C)c2ccccc2)oc2c1C(O)CC(C)(C)C2 (configuration not stated)	-6.9	?	13.1%	15.2%	?
COc1ccccc1NC(=O)c1ccc2c(Cl)c3c(nc2c1)CCCC3	.	0.3%	.	.	-2.0%
Cc1ccc(NC(=O)Cn2c(=O)n(-c3ccc(CC(=O)NCC4CCCO4)cc3)c(=O)c3ccccc32)cc1 (configuration not stated)	.	4.6%	.	.	-1.2%
COc1ccc(-c2cn[nH]c2-c2ccc(OCc3ccccc3F)cc2O)cc1OC	?	29.1µM*	29.1µM*	18.4µM*	11.6µM*
CCCn1cnc2cc(NCc3cccc(OC)c3)ccc21	-8.0	-22.7%	-11.2%	-1.4%	?
CCOC(=O)c1cnc2c(OC)cccc2c1N1CC(C)CC(C)C1 (configuration not stated)	45.2	11.6µM*	0.7%	-0.2%	7.31µM*
CC(C)OC(=O)c1cccc(C(=O)Oc2ccccc2)n1	30.0	0.9%	2.7%	2.7%	5.9%
Cc1c(C)c2cc3c(c(C)c2oc1=O)OCN(CCc1ccccc1)C3	.	13µM*	.	.	?
Cc1onc(-c2ccccc2Cl)c1C(=O)Nc1ccc(S(=O)(=O)N2CCCC2)cc1	-15.8	?	-12.6%	-5.8%	?
CCOc1ccc(NC(=S)N2CCc3cc(OC)c(OC)cc3C2COc2ccc3c(C)cc(=O)oc3c2)cc1 (configuration not stated)	-15.6	-11.3%	-7.4%	-1.0%	1.6%
O=C(COc1coc(CN2CCc3ccccc32)cc1=O)Nc1ccc([N+](=O)[O-])cc1	16.6	-17.7%	-3.0%	-9.7%	0.2%
COC(C[C@@H]1O[C@@H]1[C@@H](O)COCc1ccccc1)OC	9.7	-21.6%	-0.8%	-0.6%	-5.7%
C[C@@H](Cc1ccccc1)Nc1ncnc2c1ncn2[C@@H]1O[C@H](CO)[C@@H](O)[C@H]1O	.	4.1%	.	.	-28.9%
Cc1cc(Br)cc(C)c1NC(=O)c1sc2ncn(Cc3cccc(F)c3)c(=O)c2c1C	.	16.4µM*	.	.	18.4µM*
COc1cccc(-c2c(NC(=O)c3ccco3)oc3ccccc3c2=O)c1	-17.9	-1.1%	-3.6%	-4.5%	-22.1%
Cn1ccc2cc(NC(=O)Nc3cccnc3)ccc21	2.7	-5.6%	?	?	-14.4%
CCOC(=O)Nc1sc2nc(C)cc(C)c2c1-n1cccc1	-11.4	23.1µM*	-26.1%	-29.2%	9.2µM*
COC(=O)c1ccc2nc(-c3ccc(Cl)cc3)c(CC3CCCCC3)n2c1	53.3	8.2µM*	10.8%	12.7%	4.11µM*
CCN(CC)S(=O)(=O)c1cccc(NC(=O)c2ccc(Br)cc2)c1	-70.3*	?	-9.1%	-7.5%	20.6µM*
CC1=C(C(=O)Nc2cccnc2)C(c2ccccc2Cl)n2nc(-c3ccccc3)nc2N1 (configuration not stated)	.	?	.	.	-21.7%
c1ccc(CNc2nc(NCc3ccccc3)c3ccccc3n2)cc1	-99.9*	5.8µM*	14.6µM*	7.31µM*	5.17µM*
COCCn1c(C)cc(C(=O)COC(=O)c2cccnc2SC)c1C	6.9	?	14.5%	1.9%	16.4µM*
CCc1c(C2(O)CCCCC2)[nH]c2ccc(C#N)cc12	-12.2	?	-10.4%	-2.8%	?
SMILES	IL-1B inflam inh	TDP1 cell CPT	HT1080-NT tox	HT1080 IDH1KD tx	TDP1 cell noCPT
COc1ccc(N2C(=O)[C@@H]3C[C@H]2CN3Cc2cccn2-c2nccs2)cc1Cl	.	7.2%	.	.	?
Cc1ccc(C(c2nnnn2C2CCCC2)N2c3ccccc3CC2C)cc1 (configuration not stated)	1.3	?	-5.7%	-10.3%	18.4µM*
Cc1cc(C(=O)COC(=O)Cc2n[nH]c(=O)c3ccccc23)c(C)n1-c1ccc2c(c1)OCO2	27.4	18.4µM*	-4.4%	-3.4%	20.6µM*
CC(C)c1ccc(CN(Cc2ccco2)c2cnc(S(C)(=O)=O)nc2C(=O)Nc2ccccc2)cc1	.	18.4µM*	.	.	11.6µM*
CC(C)c1nn2c(=O)cc(COC(=O)C3CCCCC3)nc2s1	.	-16.9%	.	.	-2.4%
COc1cc(NC(=O)Cn2ncc3c2-c2ccccc2OC3)cc(OC)c1OC	12.5	?	6.5%	-8.5%	?
Nc1nonc1-n1nnc(C(=O)N/N=C/c2cccnc2)c1CSC1=NCCS1	.	-4.4%	?	?	?
CC(NC(=O)c1cnccn1)c1ccc(S(N)(=O)=O)cc1 (configuration not stated)	0.0	?	1.8%	3.7%	?
Cc1cccc(N2C(=O)C3C4C=CC(C5CC45)C3C2=O)n1 (configuration not stated)	-2.5	7.8%	17.9%	13.3%	-1.3%
COc1ccc(NC(=O)NC(=O)c2cc(OCC(F)(F)F)ccc2OCC(F)(F)F)cc1	.	0.6%	-8.5%	-29.4%	-29.0%
O=C(/C=C/c1ccccc1)c1ccc(O)cc1O	.	?	.	.	16.4µM*
CC1=C(C(=O)OC2CCCCC2)C(c2ccccc2Br)NC(=O)N1 (configuration not stated)	0.0	?	-4.0%	-5.8%	?
CCc1nc2c(OCc3ccc(C(F)(F)F)cc3)cccn2c1N(C)C(=O)c1ccc(C)cc1	-76.0*	23.1µM*	?	?	23.1µM*
COc1ccc(N2CCC(CNC(=O)Nc3cccc(OC)c3)C2)cc1 (configuration not stated)	-2.5	?	-25.4%	-29.9%	?
O=C(N/N=C/C=C/c1ccccc1)C1CC1c1ccccc1 (configuration not stated)	-11.3	18.4µM*	-28.0%	?	11.6µM*
COc1cc(OC)cc(-c2nc3nc(C)c(CCC(=O)Nc4cc(C)cc(C)c4)c(C)n3n2)c1	.	-1.1%	.	.	?

Screens (PubChem)
